# Experimental data published in the supplement of paper PMC8728848.
# The full list was thinned out, with the strongest signals kept by preference.
# Legend:
# Test in all cases: glycan array binding signal (z-score within array); higher = stronger binding
# Conditions in all cases: glycan notation: IUPAC condensed, linker removed
# [1] = tested on: Gal(b1-4)GlcNAc(b1-2)Man(a1-3)[Gal(b1-4)GlcNAc(b1-2)Man(a1-6)]Man(b1-4)GlcNAc(b1-4)[Fuc(a1-6)]GlcNAc
# How it was run: (§1)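 The binding signal is a Z-score computed within each array. Data were drawn from 3228 arrays in the Consortium for Functional Glycomics database, restricted to those with a known protein sequence. Scores were averaged over arrays of the same protein sequence at different concentrations or buffers, and over linkers, and negative values can be taken as non-binding.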
# [2] = tested on: Gal(b1-4)GlcNAc(a1-6)Gal(b1-4)GlcNAc
# How it was run: as §1
# [3] = tested on: Gal(b1-4)GlcNAc(b1-2)Man(a1-3)[Man(a1-6)]Man(b1-4)GlcNAc(b1-4)GlcNAc
# How it was run: as §1
# [4] = tested on: Gal(b1-4)GlcNAc(b1-2)Man
# How it was run: as §1
# [5] = tested on: Gal(b1-4)GlcNAc(b1-2)[Gal(b1-4)GlcNAc(b1-6)]Man(a1-6)[Gal(b1-4)GlcNAc(b1-2)Man(a1-3)]Man(b1-4)GlcNAc(b1-4)GlcNAc
# How it was run: as §1
# [6] = tested on: Gal(b1-4)GlcNAc(b1-3)Gal(b1-4)GlcNAc(b1-3)Gal(b1-4)GlcNAc(b1-2)Man(a1-3)[Gal(b1-4)GlcNAc(b1-3)Gal(b1-4)GlcNAc(b1-3)Gal(b1-4)GlcNAc(b1-2)Man(a1-6)]Man(b1-4)GlcNAc(b1-4)GlcNAc
# How it was run: as §1
# [7] = tested on: Gal(b1-4)GlcNAc(b1-3)Gal(b1-4)GlcNAc(b1-3)Gal(b1-4)GlcNAc(b1-2)Man(a1-3)[Gal(b1-4)GlcNAc(b1-3)Gal(b1-4)GlcNAc(b1-3)Gal(b1-4)GlcNAc(b1-2)Man(a1-6)]Man(b1-4)GlcNAc(b1-4)[Fuc(a1-6)]GlcNAc
# How it was run: as §1
# [8] = tested on: Gal(b1-4)GlcNAc(b1-3)Gal(b1-4)GlcNAc(b1-3)Gal(b1-4)GlcNAc(b1-3)Gal(b1-4)GlcNAc(b1-2)Man(a1-3)[Gal(b1-4)GlcNAc(b1-3)Gal(b1-4)GlcNAc(b1-3)Gal(b1-4)GlcNAc(b1-3)Gal(b1-4)GlcNAc(b1-2)Man(a1-6)]Man(b1-4)GlcNAc(b1-4)[Fuc(a1-6)]GlcNAc
# How it was run: as §1
# [9] = tested on: Gal(b1-4)GlcNAc(b1-2)Man(a1-3)Man(b1-4)GlcNAc(b1-4)GlcNAc
# How it was run: as §1
# [10] = tested on: Gal(b1-4)GlcNAc(b1-2)Man(a1-3)[GlcNAc(b1-2)Man(a1-6)]Man(b1-4)GlcNAc(b1-4)GlcNAc
# How it was run: as §1
# [11] = tested on: Gal(b1-4)GlcNAc(b1-2)Man(a1-3)[Gal(b1-4)GlcNAc(b1-2)Man(a1-6)]Man(b1-4)GlcNAc(b1-4)GlcNAc
# How it was run: as §1
# [12] = tested on: Gal(b1-4)GlcNAc(b1-2)Man(a1-6)[Man(a1-3)]Man(b1-4)GlcNAc(b1-4)GlcNAc
# How it was run: as §1
# [13] = tested on: Gal(b1-4)GlcNAc(b1-2)Man(a1-6)[GlcNAc(b1-2)Man(a1-3)]Man(b1-4)GlcNAc(b1-4)GlcNAc
# How it was run: as §1
# [14] = tested on: Gal(b1-4)GlcNAc(b1-2)[Gal(b1-4)GlcNAc(b1-6)]Man(a1-6)[Gal(b1-4)GlcNAc(b1-2)Man(a1-3)]Man(b1-4)GlcNAc(b1-4)[Fuc(a1-6)]GlcNAc
# How it was run: as §1
# [15] = tested on: Gal(b1-4)GlcNAc(b1-2)[Gal(b1-4)GlcNAc(b1-6)]Man(a1-6)[GlcNAc(b1-4)][Gal(b1-4)GlcNAc(b1-2)[Gal(b1-4)GlcNAc(b1-4)]Man(a1-3)]Man(b1-4)GlcNAc(b1-4)[Fuc(a1-6)]GlcNAc
# How it was run: as §1
# [16] = tested on: Gal(b1-4)GlcNAc(b1-3)Gal(b1-4)GlcNAc(b1-3)Gal(b1-4)GlcNAc(b1-2)[Gal(b1-4)GlcNAc(b1-3)Gal(b1-4)GlcNAc(b1-3)Gal(b1-4)GlcNAc(b1-6)]Man(a1-6)[Gal(b1-4)GlcNAc(b1-3)Gal(b1-4)GlcNAc(b1-3)Gal(b1-4)GlcNAc(b1-2)Man(a1-3)]Man(b1-4)GlcNAc(b1-4)[Fuc(a1-6)]GlcNAc
# How it was run: as §1
# [17] = tested on: Gal(b1-4)GlcNAc(b1-3)Gal(b1-4)GlcNAc(b1-2)Man(a1-3)[Gal(b1-4)GlcNAc(b1-3)Gal(b1-4)GlcNAc(b1-2)Man(a1-6)]Man(b1-4)GlcNAc(b1-4)GlcNAc
# How it was run: as §1
# [18] = tested on: Gal(b1-4)GlcNAc(b1-3)Gal(b1-4)GlcNAc(b1-2)[Gal(b1-4)GlcNAc(b1-3)Gal(b1-4)GlcNAc(b1-6)]Man(a1-6)[Gal(b1-4)GlcNAc(b1-3)Gal(b1-4)GlcNAc(b1-2)Man(a1-3)]Man(b1-4)GlcNAc(b1-4)GlcNAc
# How it was run: as §1
# [19] = tested on: Gal(b1-4)GlcNAc(b1-2)Man(a1-6)Man(b1-4)GlcNAc(b1-4)GlcNAc
# How it was run: as §1
# [20] = tested on: Gal(b1-4)GlcNAc(b1-3)Gal(b1-4)GlcNAc(b1-3)Gal(b1-4)GlcNAc(b1-3)Gal(b1-4)GlcNAc(b1-2)[Gal(b1-4)GlcNAc(b1-3)Gal(b1-4)GlcNAc(b1-3)Gal(b1-4)GlcNAc(b1-3)Gal(b1-4)GlcNAc(b1-6)]Man(a1-6)[Gal(b1-4)GlcNAc(b1-3)Gal(b1-4)GlcNAc(b1-3)Gal(b1-4)GlcNAc(b1-3)Gal(b1-4)GlcNAc(b1-2)Man(a1-3)]Man(b1-4)GlcNAc(b1-4)[Fuc(a1-6)]GlcNAc
# How it was run: as §1
substance,measurement,setting,value
Epa22,glycan array binding signal (z-score),[1],1.95
"SpGH101 (Streptococcus pneumoniae), Q8DR60",glycan array binding signal (z-score),[2],-0.178
same,glycan array binding signal (z-score),[3],-0.069
LcI (Legionella pneumophila),glycan array binding signal (z-score),[4],0.449
same,glycan array binding signal (z-score),[5],0.017
same,glycan array binding signal (z-score),[6],0.132
same,glycan array binding signal (z-score),[7],-0.212
same,glycan array binding signal (z-score),[8],0.132
"BambL (Burhholderia ambifaria), Q0B4G1",glycan array binding signal (z-score),[9],-0.313
same,glycan array binding signal (z-score),[1],0.351
same,glycan array binding signal (z-score),[10],-0.301
"SiiE (Salmonella typhimurium), A0A0H3NVH0",glycan array binding signal (z-score),[11],2.4
same,glycan array binding signal (z-score),[12],0.213
AgI/II Vhelical-GFP (Streptococcus mutans),glycan array binding signal (z-score),[13],-0.18
same,glycan array binding signal (z-score),[14],-0.078
same,glycan array binding signal (z-score),[15],-0.092
same,glycan array binding signal (z-score),[16],0.214
AgI/IIC123-GFP (Streptococcus mutans),glycan array binding signal (z-score),[5],-0.449
same,glycan array binding signal (z-score),[15],-0.015
same,glycan array binding signal (z-score),[17],3.9
same,glycan array binding signal (z-score),[18],-0.185
"Wza (Escherichia coli), P0A930",glycan array binding signal (z-score),[19],1.02
Actinohivin (Actinomycete K97),glycan array binding signal (z-score),[16],0.097
same,glycan array binding signal (z-score),[20],-0.012
